Reference: the supplement of paper PMC11417369
The full ranking holds about 25,000 sequences; the median of “ln(normalized median fluorescence intensity)” is about 9.7, and the highest 2% start at about 11. What follows is part of a selection rich in the highest values, with near analogues and random picks from the rest.

The sequences below were run on PfAP2-HC AP2 domain (GST-tagged) (assay: gcPBM binding intensity (ln(normalized median fluorescence intensity)); higher = stronger DNA binding).
In short: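 Binding intensity is defined as the maximum Masliner-normalised natural-log median intensity across replicate spots for either probe orientation. It was measured on an Agilent 4 × 180k array of primer-extended double-stranded 36-bp intergenic genomic probes and negative controls, to which GST-tagged P. falciparum DNA-binding domains made in E. coli were applied for 1 h in 1× PBS with 1% milk, 0.2 mg/ml BSA, 0.5% salmon testes DNA and 0.03% Triton X-100. Detection was by Alexa488 anti-GST antibody and scanning at 488 nm.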

Row | Sequence | gcPBM binding intensity (ln)
1 | AAAAAAAAAAAACATACACACAAATAAATACATACA [CACACA_site6073] | 10.1
2 | AATAATACAAAAGTTCAACAAAAAAAAAAAAAAAAT [CACACA_negctrl_site952] | 9.75
3 | CTCCATATTAGACACACACACAAATGAAAAAAATAT [CACACA_site7420] | 10.2
4 | CACAAAAATAGACACACACACATATAAATAAATATA [CACACA_site6598] | 10.4
5 | AAAAAAAAAAAAAAAACACACATACCCATATATTTT [CACACA_site6013] | 9.85
6 | CAAAAGGATAGGCACACACACACACCGATATATATA [CACACA_site8685] | 10.7
7 | AATTAACAAAAACACACACACACACCGACAAAAAAA [CACACA_site4444] | 10.9
8 | TCCTTATTACTTTTTTAAGTCGTAATGAAAGAAAAA [CACACA_negctrl_site1497] | 9.15
9 | AAGGCAAACAAACACACACACATATATACATATATA [CACACA_site2122] | 10.4
10 | ATATAATATACTTATTGTACTTATTTAAAATACTAA [XGTACX_site4266] | 9.58
11 | AAATTTGGCAAACACACACACACACCCACACCCACA [CACACA_site8095] | 11.4
12 | AAGGACAACAAACAAACACACACAAAAAAAAAATAA [CACACA_site9263] | 10.2
13 | TGCAAGGAAAAACACACACACACATAAATGTATATA [CACACA_site751] | 10.4
14 | TAATTTTTTTTTTTTTTTTTTGTACTTCATTTTTAT [CACACA_negctrl_site1395] | 9.58
15 | AGCTGAAAAAAAAGCTTGCACACGTATTTGCTTTAT [CACACA_site1512] | 9.81
16 | ATATATAAATTTTAGTGTACATTAATTTTTTTTTTT [XGTACX_site7782] | 9.64
17 | ACTCATAAAAATAGATGTACTTTAATAATTTGATTT [XGTACX_site8763] | 9.48
18 | TATACCTATAGACACACACACATAAATAGATATATA [CACACA_site6748] | 11.1
19 | AACACCCACAGACACACACACAAAAATGATTAAAAA [CACACA_site2433] | 10.9
20 | CATATATTTTGAAACACACACATATATAATATACAT [CACACA_site1158] | 10.4
21 | TACACCCATAGACACACACACACGCATAAAAAAAAA [CACACA_site8428] | 11.1
22 | ACAATATGTATATATATATATATGCAAATGTATAAA [CACACA_negctrl_site53] | 9.78
23 | TATAAATTAAAATCAGTGCATATTTTGAAAAACCTC | 9.66
24 | AAAAAGAAAAAACTTACACACATATATACCCCCATG [CACACA_site4463] | 10.2

Row | Sequence | gcPBM binding intensity (ln)
25 | CTTATATTTAGACACACACACAATAAAATGAAAAAA [CACACA_site1031] | 10.3
26 | ATAATTAACAAATACACACACACACGCCCACAAAAA [CACACA_site6389] | 11.6
27 | TTTTCTAAAGTAAGTTAAGATATGCAAAAAAAAGAA [GTGCAC_negctrl_site242] | 9.62
28 | TATATATATATATATATATATATTTTTATTATATAT [XGTACX_negctrl_site89] | 9.89
29 | TAATAAAACATATATACACACATTATAAATACATAT [CACACA_site5014] | 10
30 | AATAATAATGCTTTAACTTTGTTGTTATTTAGAATA [CACACA_negctrl_site1144] | 9.44
31 | AAAATTCATAAATACACACACGCACATATATATATA [CACACA_site4227] | 10.2
32 | TTTTGTTGTATGATAATTCTTTTATCAATATGTCTT [TGCATGCA_negctrl_site567] | 9.63
33 | AGAAAAGAGAAATGGGCACACACACCCATATTATAT [CACACA_site8433] | 10.1
34 | TTACAAATATTATAAAGTACAAACCAGTAGATTTTG [XGTACX_site2272] | 9.63
35 | AAAAAAAAAATATCATGTACAAATATAATAAAATTT [XGTACX_site3896] | 9.79
36 | TTTTTAAATATAAACAAAAAAAAAAAATATATCAAT [XGTACX_negctrl_site328] | 9.43
37 | CATACTCACCAACACACACACACACCCATATAGAAT [CACACA_site592] | 11.1
38 | AGGATATGCGGACACACACACATATATATATATATA [CACACA_site5247] | 11
39 | AAAAAAAAAAGAACCCGTACATAAATAATATATATA [XGTACX_site164] | 9.73
40 | GTATTTTTAAATGACACACACATATATATATATATA [CACACA_site1662] | 10.1
41 | TAATATATAACGTGCACACACACATTTACGTATGAA [CACACA_site1832] | 10
42 | GGAATAACCAGACACACACACACATATAAATATGTA [CACACA_site7632] | 11.2
43 | AATATAAACAAACACACACACATATATATATATATT [CACACA_site5592] | 10.3
44 | ATATATATAAAACACACACACAAAAAAAATAAAGAC [CACACA_site117] | 11.2
45 | CACGCGCACCAACACACACACACACCCATATATATA [CACACA_site2204] | 11.1
46 | GATACAGATGGACACACACACATACATAAATACATA [CACACA_site5833] | 11.3
47 | TGGTATCAAAAGAATACACACACACCGACATATATA [CACACA_site9265] | 11.1
48 | TAATAAATCAAATGCACACACACAAAAAAAAAAAAA [CACACA_site161] | 10.3

Row | Sequence | gcPBM binding intensity (ln)
49 | AGTAAAAGAAAGCACACACACATGTATATATGTATG [CACACA_site3858] | 11
50 | CACAGACACGGACACACACACACACCCACATATATA [CACACA_site4355] | 11.5
51 | TAAAGAATATTATAAACACACACTTTATAAAGAATT [CACACA_site114] | 9.91
52 | TTTAAGCAAAAACACACACACATATATATATATATA [CACACA_site349] | 11.1
53 | AAAAAACACGGACACACACACATATACATACATACA [CACACA_site5470] | 10.6
54 | TTATTTTATTTTAAAAAAAACAATATAAATTCAAAG [GTGCAC_negctrl_site57] | 9.09
55 | TACAATTTAAAACACACACACAATAATACATATATA [CACACA_site1251] | 11
56 | CCATTTACATTGTGAAGTACTAAAAAAAAATGTAGA [XGTACX_site7882] | 9.48
57 | ACAAAGTTTATAGAACGTACATACTTACACATATTT [XGTACX_site556] | 9.73
58 | ATATATATATTCCACACACACACAAAAAAAAAAAAA [CACACA_site3648] | 10.6
59 | GAAAGAATAAAATTTACACACATATATAAATACATA [CACACA_site5273] | 9.87
60 | AATAAAAAAAAATGCACACATATATATATATATATA [CACACA_site2421] | 9.71
61 | CAAAAAAACAAACACACACACACACCCATATATATA [CACACA_site3653] | 11.5
62 | AAACAAAAAATTTAAAGTACAAAAATTATGATTGTT [XGTACX_site465] | 9.62
63 | CCCACAGACGGACACACACACACACCGACACATATA [CACACA_site4356] | 11
64 | AGAATAAAAAGGAACACACACACACCCATATATATA [CACACA_site3590] | 10.7
65 | TTAAAAATAAAAAATACACACTCTAGTCCATGTAAC [CACACA_site3640] | 10.1
66 | ATAAAGAAAAATAGAAGTACATATATGCATGTTAAT [XGTACX_site4480] | 9.86
67 | CACAGACACGGACACACACACACACCCAGACACATA [CACACA_site4357] | 11.6
68 | AAGGAAATATAATATACACACATAAGTGTACTTCTA [CACACA_site6079] | 9.81
69 | TTGTGGATTTTGTGCGCACACACATGCAAAAAGAAA [CACACA_site1147] | 10
70 | TAAACATACAGATACACACACACACCCACAGAGACA [CACACA_site4429] | 10.6
71 | CATATACTCGGACACACACACACACCGACAAAAAAA [CACACA_site4433] | 11.1
72 | TACTTAAAAAAAAAAAAAATAAATATTATGTATTAT [CACACA_negctrl_site138] | 9.36

Row | Sequence | gcPBM binding intensity (ln)
73 | TATATACACCCACATACACACAAATAAAAAAACACC [CACACA_site3414] | 10.5
74 | TTTATTTATTTATTCTTATTTTTTTTTTTTTTTACT [CACACA_negctrl_site257] | 9.49
75 | AACACATACAGACACACACACAAAAAAAAAAAAAAA [CACACA_site6322] | 10.9
76 | TACCCACTAAAATACACACACACACCCACATATATA [CACACA_site6141] | 10.4
77 | AACAAAAATGAAAAAACACACATAACATATATAAAT [CACACA_site740] | 10.1
78 | ATAGAAATATATATATGTACATATAGATAAATCTAT [XGTACX_site7833] | 9.75
79 | ATATATATATATATTTATTCATATATTTTTTGTCTT [TGCATGCA_negctrl_site58] | 9.52
80 | ACATGTGAACATTCAATGCACACGATGTAATTATAC [CACACA_site14] | 9.84
81 | TAAAATTATGTAATAACACACATATACAATACATAT [CACACA_site1236] | 9.94
82 | AAAAATTATGGACACACACACATATATATATATATT [CACACA_site4717] | 10.3
83 | ATTCATTCATATGTTACACACACACCCACCCATAAA [CACACA_site9066] | 10.1
84 | AATAAAAAAGAATATACACACATAAATATAAAATAT [CACACA_site683] | 10
85 | AAAAAAAAAAAACACACACACACAAATACATACACA [CACACA_site706] | 10.7
86 | ACACATAAATGTATATATATATAAATATATGTATGT [CACACA_negctrl_site1532] | 9.82
87 | CATATAAATAAACACACACACACATATATATATATA [CACACA_site5309] | 10.5
88 | TTATAACTTTTCACAAGTACATATATATATGTATAA [XGTACX_site2306] | 9.53
89 | CAAAAGGATAGGCACACACACACACCCATATATATA [CACACA_site2199] | 11.1
90 | CATAAAATATAAAACACACACACATATATTTATATA [CACACA_site6247] | 10.5
91 | TATATAACATAATATACACACATTATGTGCGTAATT [CACACA_site4073] | 9.75
92 | AAAAAATAAAAAAAAACACACACATACAAGCATATA [CACACA_site8451] | 11.1
93 | TTTTCTAAAAAAAGTTGTACATCTTATTTATATTAT [XGTACX_site295] | 9.63
